We go through 18 compounds from PubChem BioAssay.

Structures are written as SMILES. Values without a mark were called inactive. No rule for the calls is given here.

For orientation: inhibition means the relative decrease from the control value, in per cent.

The assay deals with Pantothenate synthetase (Mycobacterium tuberculosis (strain ATCC 25618 / H37Rv)) (UniProt P9WIL5). Description: Recombinant Mtb pantothenate synthetase (PanC) inhibitors, coupled enzyme, confirmatory (AID 375).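 Also: 0% = full reaction with vehicle and 100% = no enzyme background.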 The note with it: coupled enzyme assay; at 10 µM, stronger effect = higher value.
Chain of Pantothenate synthetase (Mycobacterium tuberculosis (strain ATCC 25618 / H37Rv)) (P9WIL5 whole entry, looked up): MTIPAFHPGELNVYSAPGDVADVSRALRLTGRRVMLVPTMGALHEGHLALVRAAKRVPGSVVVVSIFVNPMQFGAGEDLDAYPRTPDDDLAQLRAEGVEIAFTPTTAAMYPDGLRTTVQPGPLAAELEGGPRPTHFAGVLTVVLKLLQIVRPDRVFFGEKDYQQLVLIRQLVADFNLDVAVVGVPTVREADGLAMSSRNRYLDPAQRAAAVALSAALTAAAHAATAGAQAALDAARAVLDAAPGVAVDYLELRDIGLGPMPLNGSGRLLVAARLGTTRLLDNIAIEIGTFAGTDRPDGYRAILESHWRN
On to `CCOc1cc(C2C(C#N)=C(N)OC(C)=C2C(C)=O)cc(Br)c1O` (stereo not drawn), for which the inhibition was 1%.
For `Cc1cc(=O)c2n(Cc3ccccc3Cl)nc[n+]2[nH]1` the value was 5%.
The value for `CCOc1ccccc1N1Cc2cc(C)c(C)cc2C1` was 0%; that for `CCOC(=O)c1c(NC(=O)CSc2nc3c(c(=O)n(C)c(=O)n3C)n2C(C)C)sc(C)c1C` was 10%.
For `Cn1c(=O)c2c(nc(Br)n2CCSc2nnnn2-c2ccccc2)n(C)c1=O` the value was 0%.
For the compound `CCCCNC(=O)Nc1ccnn1C1CCCCC1`, the inhibition was 1%.
Consider `CC(C)C(=O)Nc1nnc(CCc2nnc(NC(=O)C(C)C)s2)s1`, for which the inhibition was 2%.
The value for `c1ccc(-c2oc3ncnc(NCCN4CCOCC4)c3c2-c2ccccc2)cc1` was 4%; that for `Cc1cc(C(=O)Nc2nnc(C(F)(F)F)s2)no1` was 0%.
For `COc1ccc(-c2nc(N)nc(C)c2Oc2ccccc2Br)c(O)c1` the value was 0%; for `O=C(COC(=O)c1ccco1)NCc1cccs1`, 0%.
For `CCOC(=O)c1sc(NC(=O)CSc2n[nH]c(-c3ccccc3)n2)c(C#N)c1C` the value was 11%; for `Cn1nc(C(=O)NC2CCCCCC2)ccc1=O`, 0%; for `COc1ccc(NC(=O)C(C)NS(=O)(=O)c2ccc(NC(C)=O)cc2)cc1Cl` (stereo not drawn), 9%.
Consider `Cc1nc2cc(C(=O)O)ccc2n1-c1ccc(F)cc1F`, for which the inhibition was 2%.
In the case of `O=c1oc2ccccc2c(N2CCCCC2)c1CN1CCCCC1`, the inhibition was 0%.
For `COc1cccc(NC(=O)COC(=O)c2cccnc2)c1`, the inhibition is 0%.
For `CC(=O)C1=C(C)NC(=O)NC1c1cccc(O)c1` (stereo not drawn) the value was 8%.
